High-throughput results from PubChem.
FLuc counter: qHTS profiling assay for firefly luciferase inhibitor/activator using purifed enzyme and Km concentrations of substrates (counterscreen for miR-21 project); purified FLuc, Km substrates, luminescence inhibition; Potency, µM (titrated, usually from 57.5 µM), for inactives: at the top dose activity change, negative = inhibition, usual class: inhibitors; 360,000 tested, 6.9% active;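 further: plate controls were vehicle for no effect and reference inhibitor for full effect; nearly all actives have a fitted effect of over 55% in size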
Target sequence (P08659 whole entry, looked up): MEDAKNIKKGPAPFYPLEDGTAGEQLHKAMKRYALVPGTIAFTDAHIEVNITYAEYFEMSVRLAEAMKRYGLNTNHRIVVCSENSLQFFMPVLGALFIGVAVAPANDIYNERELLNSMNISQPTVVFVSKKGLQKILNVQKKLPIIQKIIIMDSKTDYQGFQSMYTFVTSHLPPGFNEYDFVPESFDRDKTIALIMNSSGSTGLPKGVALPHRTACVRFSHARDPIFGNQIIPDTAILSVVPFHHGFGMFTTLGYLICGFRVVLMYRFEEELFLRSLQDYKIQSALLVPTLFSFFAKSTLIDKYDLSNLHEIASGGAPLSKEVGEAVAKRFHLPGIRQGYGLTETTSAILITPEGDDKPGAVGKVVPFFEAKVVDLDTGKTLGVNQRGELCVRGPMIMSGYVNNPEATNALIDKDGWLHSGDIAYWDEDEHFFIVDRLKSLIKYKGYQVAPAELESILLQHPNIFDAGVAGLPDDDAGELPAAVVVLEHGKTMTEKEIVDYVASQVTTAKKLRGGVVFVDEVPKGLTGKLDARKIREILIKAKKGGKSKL
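Purified P. pyralis luciferase (10nM final) with 10uM D-luciferin and 10uM ATP (Km levels) in 50mM Tris acetate pH 7.5, 10mM Mg acetate, 0.01% Tween-20, 0.05% BSA; qHTS 6-point titration, ~60 µM downward; luminescence read.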
ELG1 genotox: qHTS screen for small molecules that induce genotoxicity in human embryonic kidney (HEK293T) cells expressing luciferase-tagged ELG1 | HEK293T ELG1-luciferase reporter, luminescence, 16 h | Potency, µM (doses to about 46 µM), without a hit: at the highest dose activity change, positive = activation, hits mostly activators | 330,000 tested, 1.3% active | AID 504466, 2011; further: % of control where 0% means no effect; nearly all actives have a fitted effect of over 60% in size
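Quantitative HTS format in 1536-well plates. HEK293T ELG1-luciferase reporter cells receive test compound and are incubated 16 hr at 37 °C, 5% CO2; ONE-Glo added, 30 min room temperature, then luminescence read.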
KinaseGlo FLuc: Counterscreen for Luciferase (Kinase-Glo TM) Inhibition; Luciferin 4-monooxygenase (Photuris pensylvanica), Q27757; Kinase-Glo luciferase, ATP luminescence, 8 min; Potency, µM (top dose mostly 38.3 µM), without a hit: at the top dose activity change, negative = inhibition, most hits filed as inhibitors; 200,000 tested, 0.28% active; AID 1379, 2008; further: on the % scale 0 is the no-effect control and ±100 the full control effect; nearly all actives have a fitted effect of over 60% in size
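Light output from Kinase-Glo luciferase with luciferin and 10 uM ATP in 50 mM imidazole pH 7.2, KCl, MgCl2, Tween 20, BSA; compound pin-delivered, 8-min ambient incubation, then luminescence read.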
SMN2 splice up: qHTS Assay for Enhancers of SMN2 Splice Variant Expression; Potency, µM (doses to about 46.1 µM), for inactives: top-dose activity change, positive = activation, most hits filed as activators; 210,000 tested, 2.8% active; HEK293 SMN2-luciferase splicing reporter, luminescence, 30-36 h; further: % of control where 0% means no effect; nearly all actives have a fitted effect of over 55% in size
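HEK293 cells carry an SMN2 […]–luciferase reporter in which exon 7 inclusion puts luciferase in frame. Cells were plated 10-12 h before compound addition, then incubated 30-36 h at 37C. ONE-Glo luminescence was read; sodium butyrate at 4.5 mM final served as control.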
Rab9 prom act: qHTS Assay for Rab9 Promoter Activators; Huh7 Rab9 promoter-luciferase reporter, luminescence, 24 h; Potency, µM (top dose mostly 9.22 µM), inactives show at the top dose activation, negative = inhibition, usual class: activators; 320,000 tested, 2.8% active; AID 485297, 2010; further: % of control where 0% means no effect; nearly all actives have a fitted effect of over 60% in size
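Promoter activation is measured as luciferase luminescence in Huh7 cells stably transfected with a Rab9 promoter–luciferase construct, following 24 h compound exposure at 37 °C and 10 min reagent incubation at ambient temperature.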
NPC1 promoter act: qHTS Assay for NPC1 Promoter Activators | Potency, µM (titrated, usually from 9.22 µM), for the others: at the highest dose activation, hits mostly activators | Huh7 NPC1 promoter luciferase reporter, 24 h | 320,000 tested, 2.4% active; further: % of control where 0% means no effect; nearly all actives have a fitted effect of over 60% in size
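Huh7 reporter cells (NPC1 promoter driving luciferase) are dosed with compound for 24 h at 37 °C, 5% CO2; luciferase detection reagent is then added and luminescence measured after 10 min at ambient temperature.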
Active calls of the source: *; [ ] = dose if it differs, or a comment. A selection: hits, their analogues and other compounds. The true share with any hit is near 7.5%. The call rests on the fitted dose curve; in most records, active means well fitted curve in the direction sought with a large enough effect; inconclusive means small, poorly fitted or top-dose-only effect, or another doubt; inactive means no such curve, though single readings can be large; an effect the other way counts as inactive or inconclusive. Potency means the concentration at half of the fitted maximal effect.

Screening Cc1cc(C(=O)CSc2nncn2C)c(C)n1-c1ccccc1 returned FLuc counter 8.49µM*, ELG1 genotox -3.8%, KinaseGlo FLuc -2.9%, SMN2 splice up 11.2µM*, Rab9 prom act 0.447µM* and NPC1 promoter act 2µM*.
Screening CN(C)c1ccc(NC(=S)NC23CC4CC(CC(C4)C2)C3)cc1 returned FLuc counter 12µM*, ELG1 genotox inconclusive, Rab9 prom act inconclusive and NPC1 promoter act -2.0%.
`Cc1ccc(OCCC(=O)OCC(=O)Nc2cc(C)nn2-c2ccccc2)cc1` gave FLuc counter inconclusive, ELG1 genotox -1.9%, Rab9 prom act 4.4% and NPC1 promoter act -2.6%.
O=C(N/N=C/c1ccco1)c1ccc(NC(=O)c2ccccc2Cl)cc1 was read as FLuc counter 4.5%, ELG1 genotox -0.8%, KinaseGlo FLuc 1.0%, SMN2 splice up 1.9%, Rab9 prom act 1.2% and NPC1 promoter act 1.1%.
For O=C(NNc1nc2cc3c(cc2s1)OCCO3)c1ccc(F)cc1 the results were FLuc counter inconclusive, ELG1 genotox 5.6%, KinaseGlo FLuc 1.1%, SMN2 splice up 23.9%, Rab9 prom act 27.0% and NPC1 promoter act 17.2%.
For CCOc1cc(/C=C2/NC(=O)N(CC(=O)OC)C2=O)ccc1O the results were FLuc counter -1.2%, ELG1 genotox 7.3%, KinaseGlo FLuc 0.0%, SMN2 splice up 6.4%, Rab9 prom act -13.2% and NPC1 promoter act -15.1%.
For CCOc1ccc2[nH]c(=O)c(CN(Cc3cccnc3)C(=O)Nc3ccccc3OC)cc2c1 the results were FLuc counter 16.9µM*, ELG1 genotox 1.5%, KinaseGlo FLuc -4.6%, SMN2 splice up inconclusive, Rab9 prom act -4.1% and NPC1 promoter act -0.7%.
Screening Cc1ccc(C(=O)NCC(=O)NC23CC4CC(CC(C4)C2)C3)cc1 returned FLuc counter -19.1%, ELG1 genotox 16.4µM*, Rab9 prom act inconclusive and NPC1 promoter act 26.1%.
For CCCCCCC(=O)c1c(C)[nH]c(C(=O)OCC)c1C the results were FLuc counter inconclusive, ELG1 genotox 14.1µM*, KinaseGlo FLuc -0.6%, SMN2 splice up inconclusive, Rab9 prom act 27.3% and NPC1 promoter act 25.9%.
For CC[C@H]1C2=C3C(CC[C@H]4C(OCc5ccc(F)cc5C(F)(F)F)OC[C@](C)([C@@H]34)N(C(=O)OC(C)(C)C)C2)C(COC)C1COC (stereo partly drawn) the results were KinaseGlo FLuc -1.6% and SMN2 splice up -4.6%.
For CCc1ccc(S(=O)(=O)NCc2ccc3c(c2)CCN3C(=O)c2ccc(C)cc2)cc1 the results were FLuc counter -7.7%.
Screening O=S(=O)(c1ccc(Nc2ccc(-c3ccc4c(c3)OCCO4)nn2)cc1)N1CCCC1 returned FLuc counter 5.36µM*, ELG1 genotox 1.9%, KinaseGlo FLuc 0.2%, SMN2 splice up 4.6%, Rab9 prom act 20.4% and NPC1 promoter act 16.9%.
Screening Cc1ccc(NCc2nc3ccccc3n2C)cc1 returned FLuc counter 3.38µM*, ELG1 genotox 1.46µM*, KinaseGlo FLuc inconclusive, SMN2 splice up 2.24µM*, Rab9 prom act 0.631µM* and NPC1 promoter act 1.12µM*.
NC(=O)c1ccc(-c2ncc(-c3ccccc3)o2)cc1 was read as FLuc counter 2.13µM*, ELG1 genotox 0.184µM*, KinaseGlo FLuc -4.7%, SMN2 splice up 0.501µM*, Rab9 prom act inconclusive and NPC1 promoter act 0.282µM*.
Screening O=C(OCc1nc2ccccc2s1)c1cc2ccccc2oc1=O returned FLuc counter 19µM*, ELG1 genotox inconclusive, KinaseGlo FLuc -1.2%, SMN2 splice up -2.2%, Rab9 prom act 4.1% and NPC1 promoter act 11.4%.
NC(C(=O)O)c1ccc(P(=O)(O)O)cc1 (stereo not drawn) was read as SMN2 splice up 16.8%.
Screening COc1ccc(N/N=C(\C#N)C(=N)N2CCCCC2)cc1 returned FLuc counter 4.78µM*, ELG1 genotox inconclusive, Rab9 prom act 2.51µM* and NPC1 promoter act 2µM*.
Cc1ccc2nc(NC(=O)COC(=O)c3cccnc3)sc2c1 was read as ELG1 genotox 19.9%.
Screening COc1ccc(NCc2nc3ccccc3n2CCOc2ccc(C)cc2)cc1 returned FLuc counter inconclusive, ELG1 genotox inconclusive, KinaseGlo FLuc 1.8%, SMN2 splice up -23.1%, Rab9 prom act 13.7% and NPC1 promoter act 15.9%.
Screening O=C(Nc1ccccn1)c1ccc(S(=O)(=O)N2CCCC2)cc1 returned FLuc counter inconclusive, ELG1 genotox 12.6%, Rab9 prom act 20.4% and NPC1 promoter act 15.3%.
Screening CCOc1ccccc1C(=O)Nc1ccc(-n2nncc2C(C)(C)C)cc1 returned FLuc counter 2.9%, ELG1 genotox -1.2%, KinaseGlo FLuc 0.5%, SMN2 splice up -26.7%, Rab9 prom act -0.7% and NPC1 promoter act -7.6%.
`O=S(=O)(c1ccc(NC(=S)N/N=C/c2ccc(O)c(O)c2)cc1)N1CCOCC1` gave FLuc counter 16.9µM*, ELG1 genotox 3.0%, Rab9 prom act -4.8% and NPC1 promoter act -1.6%.
`Clc1ccccc1CSc1nc2ccncc2[nH]1` gave FLuc counter 15.1µM*, ELG1 genotox 18.4µM*, KinaseGlo FLuc inconclusive, SMN2 splice up 12.6µM*, Rab9 prom act 3.55µM* and NPC1 promoter act inconclusive.
For C/C(=N/NC(=O)c1cccs1)c1ccco1 the results were FLuc counter 16.9µM*, ELG1 genotox inconclusive, KinaseGlo FLuc -18.0%, SMN2 splice up inconclusive, Rab9 prom act inconclusive and NPC1 promoter act 27.7%.
`Cc1cccc(-n2ncc3c(NCc4ccccc4)ncnc32)c1` gave FLuc counter -17.4%, ELG1 genotox 18.4µM*, KinaseGlo FLuc -2.6%, SMN2 splice up 10µM*, Rab9 prom act -3.9% and NPC1 promoter act -16.4%.
For O=C(OCc1ccc(F)cc1Cl)c1ccccn1 the results were FLuc counter inconclusive, ELG1 genotox -6.8%, KinaseGlo FLuc inconclusive, Rab9 prom act -1.6% and NPC1 promoter act -0.9%.
`Nc1cc(C(=O)OCC(=O)c2ccc(CC(=O)N3CCOCC3)s2)ccc1Cl` gave FLuc counter inconclusive, ELG1 genotox -0.6%, Rab9 prom act -4.2% and NPC1 promoter act -0.1%.
